# IL-2 act = activates IL-2 in a cell-based reporter assay; activation, % (series mostly up to about 46 µM); IL-2 activation reporter assay, cell-based qHTS; stimulated with anti-CD3/CD4/CD28 beads; in transgenic mouse T cells; 0.065% of 360,000 active; AID 652025; in the data active = activation above about 50%; inconclusive = mostly about 30% to 49%; note: 0% is about no effect
#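 Readout: EGFP and DsRed signals by fluorescent plate cytometry. Unstimulated transgenic mouse T cells received compound 60 min before antibody-bead stimulation, then incubated 18 h at 37 degrees C.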
# Integrin act MD = activates integrin-mediated alleviation for muscular dystrophy. alpha7betagal myoblasts, beta-gal FDG fluorescence, 48 h. 0.064% of 350,000 active. AID 624291. Potency, µM (titrated, usually from 38.3 µM), inactives show at the highest dose activation, usual class: activators;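 note: potency is the fitted concentration of half-maximal effect; 100% = response of the positive control SU9516; nearly all actives have a fitted effect of over 60% in size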
#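 Alpha7betagal+/- myoblasts (passage 13) were plated 16-24 hr, then exposed to compounds (1:260 dilution of DMSO stock) for 48 hours at 37C. After MPER lysis, β-galactosidase reporter activity was read as FDG fluorescence (ex 480/em 540) after 30 minutes.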
# BRCA1 expr act = activators of BRCA1 expression. MCF7-BRCA1-FFLuc reporter, luminescence, 48 h; response scale: scaled: vehicle 0%, 10 µM genistein 100%. Potency, µM (highest dose often 46.1 µM), for inactives: top-dose activation, actives largely listed as activators. 1.1% of 380,000 active; note: potency is the fitted concentration of half-maximal effect; nearly all actives have a fitted effect of over 80% in size
#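 Luminescence from a BRCA1-driven firefly luciferase in MCF7 cells was the read-out, taken 15 min after substrate addition following 48 h compound exposure at 37 °C. Data were normalized to a 10 microM genistein control and DMSO vehicle.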
# Anesthetic bind = candidate novel general anesthetic via apoferritin binding; apoferritin/1-aminoanthracene competitive binding, fluorescence; Potency, µM (titrated, usually from 77.5 µM), inactives show top-dose activity change, negative = displacement, actives largely listed as inhibitors; 0.074% of 350,000 active; note: potency is the fitted concentration of half-maximal effect; % is set by controls: 0 for no effect and ±100 for the full control effect; nearly all actives have a fitted effect of over 20% in size
# Target sequence (P02791 2-175 limits assumed): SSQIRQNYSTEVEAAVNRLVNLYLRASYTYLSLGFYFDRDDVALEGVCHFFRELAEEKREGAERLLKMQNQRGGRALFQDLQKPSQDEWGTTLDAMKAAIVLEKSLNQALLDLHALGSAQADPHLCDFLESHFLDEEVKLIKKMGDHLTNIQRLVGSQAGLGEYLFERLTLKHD
#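 Read-out: endpoint 1-AMA fluorescence, excitation 380 nm and emission 535 nm, after compounds sit 10 min at room temperature with 10 uM horse-spleen apoferritin in 50% saturated 1-AMA/PBS. Values come from four-parameter Hill fits.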
# PKM2 activator = PKM2 (human) enzyme activation; P14618; purified PKM2, Kinase-Glo ATP luminescence, activation; response scale: 0% is enzyme alone, no compound; Potency, µM (doses to about 57.5 µM), without a hit: top-dose activation, actives largely listed as activators; 0.34% of 260,000 active; AID 1631; note: potency is the fitted concentration of half-maximal effect; % is set by controls: 0 for no effect and ±100 for the full control effect; nearly all actives have a fitted effect of over 55% in size
# Target sequence (P14618 whole entry, looked up): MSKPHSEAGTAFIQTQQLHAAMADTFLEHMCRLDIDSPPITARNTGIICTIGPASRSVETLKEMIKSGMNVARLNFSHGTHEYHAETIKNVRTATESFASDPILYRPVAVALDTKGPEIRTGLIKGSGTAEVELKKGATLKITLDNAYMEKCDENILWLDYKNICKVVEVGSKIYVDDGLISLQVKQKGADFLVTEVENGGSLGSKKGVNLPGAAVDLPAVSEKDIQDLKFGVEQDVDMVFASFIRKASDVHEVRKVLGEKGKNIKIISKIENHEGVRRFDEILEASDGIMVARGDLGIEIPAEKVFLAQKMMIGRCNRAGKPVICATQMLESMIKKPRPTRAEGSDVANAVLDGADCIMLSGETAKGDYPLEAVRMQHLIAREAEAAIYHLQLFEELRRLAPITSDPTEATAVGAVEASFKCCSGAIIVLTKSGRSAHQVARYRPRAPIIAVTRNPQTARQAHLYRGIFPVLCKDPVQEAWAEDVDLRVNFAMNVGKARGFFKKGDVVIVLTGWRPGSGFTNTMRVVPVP
#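 hPK-M2, >95% pure; 0.1 mM ADP / 0.5 mM PEP final; imidazole pH7.2 buffer w/ 7 mM MgCl2, 50 mM KCl; 1 h RT; Kinase-Glo lum. Intermediate enzyme activity for dual inhibitor/activator qHTS.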
# * hit, by the source's call; ? = inconclusive; . = not tested or not shown; [ ] = another dose, or the depositor's remark. Compounds with a hit are over-represented: about 1.3% of the library has one in this group of screens. Unless noted, calls come from the whole dose curve; as a rule, active = well fitted curve in the direction sought with a large enough effect; inconclusive = small, poorly fitted or top-dose-only effect, or another doubt; inactive = no such curve, though single readings can be large; an effect the other way counts as inactive or inconclusive.
SMILES,IL-2 act,Integrin act MD,BRCA1 expr act,Anesthetic bind,PKM2 activator
O=C(Nc1ccc(N2CCOCC2)cc1)C1CCN(C(=O)OCc2ccccc2)CC1,2,10%,2.8µM*,2%,-1%
Cc1c2c(c(O)c3c(O)cccc13)C(=O)O[C@H]2C1C(N(C)C)C(O)=C(C(N)=O)C(=O)[C@H]1O (stereo not given in full),.,.,.,0%,.
CCn1c(CCCOc2ccc(Cl)cc2Cl)n[nH]c1=S,-2,-6%,6.3µM*,-19%,7%
CCOC(=O)c1c(NC(=O)CCc2ccc(CC)o2)sc(C)c1C,-1,6%,-39%,-5%,?
Cc1ccc(/C=C/C(=O)Nc2sc(C)c(C)c2C(=O)OC(C)C)o1,0,7%,2%,0%,16µM*
CCCCN(C)CCCNC(=O)C1CCN(c2nc3ccc(CC)cc3s2)CC1,.,.,.,-16%,.
CCN1C(=O)S/C(=C\c2ccc(N3CCOCC3)cc2C)C1=O,-2,2%,?,-16%,0%
Brc1cccc[n+]1CCCCCC[n+]1ccccc1Br,.,.,-13%,.,.
C[N+]1(CC(=O)c2ccc3c(c2)CCCC3)CCOCC1,.,.,6%,.,.
CC(C)c1ccc(C2C3=C(CC(c4ccco4)CC3=O)Nc3nc(C(F)(F)F)nn32)cc1 (stereo not given),.,.,-15%,.,.
CN(Cc1c(F)cccc1Cl)C(=O)CNC(=O)c1cccs1,-2,-12%,11µM*,-22%,2%
O=Cc1ccc(OCc2ccc3c(c2)OCO3)cc1,1,25%,2.8µM*,?,9%
Cc1nc(COC(=O)c2ccc(S(=O)(=O)N3CCCC3)cc2)cs1,-1,-14%,0%,?,28µM*
COc1ccc(C2c3c(ncn(CCN4CCOCC4)c3=N)Oc3ccc4ccccc4c32)cc1OC (stereo not given),-2,-67%,-28%,-24%,20µM*
S=C(NCCc1c[nH]c2ccccc12)NC1CCCCC1,0,5%,11µM*,-15%,-1%
COc1ccc(Cc2nc3ccc(C(=O)NCC(C)(C)OC)cc3o2)cc1,1,16%,10µM*,-16%,-1%
C/C(=N\NC(=O)c1ccc(O)cc1)c1cccc(NC(=O)c2ccc(Cl)cc2)c1,-3,-28%,5.6µM*,.,.
COc1ccccc1Nc1nc(-c2cccnc2)cs1,0,29%,10µM*,-17%,1%
Clc1ccc(-n2nnc(-c3cccnc3Cl)n2)cc1Cl,-1,10%,4µM*,-11%,-4%
COc1ccc(-c2nnc(NC(=O)c3ccco3)s2)cc1,0,13%,?,12%,-8%
O=C(OCC1CCCO1)c1ccc2c(c1)N(Cc1ccccc1)C(=O)c1ccccc1S2(=O)=O (stereo not given),.,.,.,-7%,.
O=C(CCc1ccc(O)cc1)NN=Cc1ccc2c(c1)OCO2,0,-12%,0%,.,.
N#Cc1ccc(-c2cn3c(n2)SCC3)cc1,0,4%,95%,-3%,.
CCOc1ccc2oc(C(=O)OCC(=O)NC(=O)NC)c(C)c2c1,0,7.1µM*,0%,0%,4%
COc1cc2oc3cc(C#Cc4ccc(N)cc4)ccc3c(=O)c2cc1OC,1,-25%,5%,.,.
SMILES,IL-2 act,Integrin act MD,BRCA1 expr act,Anesthetic bind,PKM2 activator
CSc1ccccc1OCc1cc(C(=O)N2CCN(c3ccccc3)CC2C)no1 (stereo not given),-4,-24%,13µM*,-7%,-4%
CCOC(=O)c1cc(CC)sc1N1C(=O)CC(Sc2ccccc2C(=O)O)C1=O (stereo not given),-4,27%,-4%,-17%,25µM*
CCOC(=O)c1ccc(NC(=O)c2ccc3c(c2)CCN3S(=O)(=O)c2ccc(Cl)cc2)cc1,.,.,.,3%,.
CCc1ccc(NC(=O)CSc2nnc(-c3ccccc3)n2C)cc1,.,.,8%,.,.
Cc1cccc(-c2cc3nc(C)cc(C)n3n2)c1,0,16%,1.6µM*,-13%,-2%
COc1cccc(N2C(=O)C(CC(=O)Nc3ccc(F)cc3)N(CCC3=CCCCC3)C2=O)c1 (stereo not given),.,.,.,42%,.
COC(=O)NC(/C(C(=O)OC)=C(\C)NCc1ccccc1)c1cccc(F)c1 (stereo not given),.,.,.,3%[15.3 µM],.
CN(C)C(=S)Nc1nc2ccccc2s1,-2,12%,3.5µM*,-10%,2%
O=C(O)CSCC(=O)N1CCN(S(=O)(=O)c2ccccc2)CC1,2,-9%,23%,-3%,-1%
CCOC(=O)c1ccc(NC(=O)CCC(=O)N2CCSc3ccccc32)cc1,.,.,.,-14%,.
Cc1cc(NC(=O)Nc2ccc3c(ccn3C)c2)sn1,0,.,10µM*,.,.
CC(=O)OCOC(=O)CN(CC(=O)OCOC(C)=O)c1ccccc1OCCOc1ccccc1N(CC(=O)OCOC(C)=O)CC(=O)OCOC(C)=O,.,.,.,83%,.
COC(=O)COc1ccc(S(=O)(=O)NCCC2=CCCCC2)cc1C,-3,-12%,-5%,5.6µM*,9%
Cc1csc(=N)n1-c1ccc(Cl)cc1,-3,17%,?,11µM*,13%
O=C(N/N=C/c1ccco1)Nc1ccccc1,-2,17%,6.3µM*,-8%,-18%
C=C(/C=C/c1ccc(N(C)C)cc1)c1nc2ccccc2s1,.,.,-23%,.,.
CCOc1ccc(Nc2oc(-c3ccc(COc4ccc(C)cc4)o3)nc2C#N)cc1,.,.,.,64%,.
Nc1nc2sc3c(c2c(=O)s1)CCCC3,-2,-9%,11µM*,?,-5%
Clc1ccccc1OCc1nc(-c2ccncc2)no1,0,5%,5µM*,-11%,-7%
CCn1cnc2cc(NCc3ccc(OC)cc3)ccc21,-2,-5%,?,-23%,-18%
CCOC(=O)C1CCCN(C(=O)CNS(=O)(=O)c2ccc(Br)s2)C1 (stereo not given),1,2µM*,-22%,-5%,-4%
Cc1ccc(-n2c(SCC(=O)NCc3ccco3)nc3nc4c(cc3c2=O)COC(C)(C)C4)cc1,1,1%,0%,-20%,14µM*
O=C(Nc1cccc2cccnc12)c1cccs1,.,.,-44%,.,.
Cc1ccnc(SCC(=O)c2cccs2)n1,2,28%,2.5µM*,-17%,-17%
Nc1ccc(-c2nc3ncccc3o2)c(Cl)c1,1,18%,?,4%,-12%
Cc1cc(C)c2nc(N3CCC(C(=O)NCc4ccccn4)CC3)sc2c1,-3,9%,4µM*,-14%,1%
O=C(c1ccc(CSc2ccc(Cl)cc2)cc1)N1CCCC1,0,?,10µM*,?,20%
COc1ccc(CNc2ccc([N+](=O)[O-])cn2)cc1,0,9%,10µM*,7%,.
O=C1CC(c2ccc(OCCCCCOc3ccc(C4CC(=O)NC4=O)cc3)cc2)C(=O)N1 (stereo not given),-2,-11%,-36%,?,14µM*
